Results on two sequences are retold here after publication PMC7862700, “An all-to-all approach to the identification of sequence-specific readers for epigenetic DNA modifications on cytosine”.

Common to all, as to test: DAPPL (digital affinity profiling via proximity ligation, sequencing); 10 mM Tris-HCl pH 7.5, 50 mM NaCl, 1 mM DTT, 4% glycerol, room temperature, 30 min; GST-TFs on glutathione beads, 16-mer random dsDNA library, 0.1% formaldehyde crosslink after washing; high values mean tight binding
Conditions in all cases: protein: recombinant; tags: N-terminal GST; dsDNA, one strand shown

The target of one experiment is T1, FLI1 (Homo sapiens, UniProt Q01543 1-452).
T1 sequence: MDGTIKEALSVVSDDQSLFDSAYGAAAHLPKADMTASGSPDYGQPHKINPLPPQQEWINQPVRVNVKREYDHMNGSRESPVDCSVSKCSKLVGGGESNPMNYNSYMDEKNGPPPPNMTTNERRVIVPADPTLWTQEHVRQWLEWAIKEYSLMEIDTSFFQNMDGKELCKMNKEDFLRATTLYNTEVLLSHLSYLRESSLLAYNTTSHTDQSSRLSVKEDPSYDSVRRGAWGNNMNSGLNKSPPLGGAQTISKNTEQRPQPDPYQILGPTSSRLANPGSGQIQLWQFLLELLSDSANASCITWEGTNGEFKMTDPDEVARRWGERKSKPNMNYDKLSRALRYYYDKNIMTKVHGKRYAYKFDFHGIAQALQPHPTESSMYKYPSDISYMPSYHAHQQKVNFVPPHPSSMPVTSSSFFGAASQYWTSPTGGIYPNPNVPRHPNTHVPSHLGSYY
In short, it runs like this: (§1)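 Beads coated with glutathione captured GST-fused human transcription factors that had been expressed in yeast, and the factors were then given DNA barcodes and pooled with a tag-only sample. The pools were incubated with 200 nmole of a random double-stranded 16-mer DNA library in Tris/NaCl/DTT/glycerol buffer for 30 min at room temperature, washed, crosslinked with 0.1% formaldehyde and proximity-ligated with BsaI/T4 ligase at 37 °C for 1 h. PCR amplification and Illumina NextSeq500 sequencing came last. Binding signal is each hexamer's read frequency for a factor divided by its frequency for the tag-only sample.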

A further experiment has as its target T2, ELK1 (Homo sapiens, UniProt P19419 1-428).
T2 sequence: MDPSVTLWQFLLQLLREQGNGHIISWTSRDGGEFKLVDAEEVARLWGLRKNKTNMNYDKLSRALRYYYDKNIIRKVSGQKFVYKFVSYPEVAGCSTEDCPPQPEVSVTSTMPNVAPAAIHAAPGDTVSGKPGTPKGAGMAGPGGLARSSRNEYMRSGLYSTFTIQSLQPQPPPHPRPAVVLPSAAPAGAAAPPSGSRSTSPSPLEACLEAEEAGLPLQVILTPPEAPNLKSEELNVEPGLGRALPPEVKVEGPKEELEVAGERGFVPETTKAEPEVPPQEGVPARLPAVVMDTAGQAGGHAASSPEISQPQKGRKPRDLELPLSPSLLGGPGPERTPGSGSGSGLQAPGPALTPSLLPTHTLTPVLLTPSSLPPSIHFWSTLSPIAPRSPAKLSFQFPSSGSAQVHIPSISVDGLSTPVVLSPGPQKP
In short, it runs like this: as §1

A further experiment has as its target T3, GABPA (Homo sapiens, UniProt Q06546 1-454).
T3 sequence: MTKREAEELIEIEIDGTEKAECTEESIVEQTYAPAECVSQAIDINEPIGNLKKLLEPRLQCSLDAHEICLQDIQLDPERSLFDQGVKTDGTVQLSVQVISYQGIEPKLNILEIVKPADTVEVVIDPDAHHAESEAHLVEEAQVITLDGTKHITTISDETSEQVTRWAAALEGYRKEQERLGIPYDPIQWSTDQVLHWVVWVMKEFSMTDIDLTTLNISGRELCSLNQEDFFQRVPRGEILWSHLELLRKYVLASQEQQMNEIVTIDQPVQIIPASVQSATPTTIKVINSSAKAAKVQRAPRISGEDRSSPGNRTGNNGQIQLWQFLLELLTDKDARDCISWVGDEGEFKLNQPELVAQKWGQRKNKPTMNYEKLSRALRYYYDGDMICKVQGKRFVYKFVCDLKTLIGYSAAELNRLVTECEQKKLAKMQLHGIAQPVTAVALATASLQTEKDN
In short, it runs like this:
as §1

Another experiment concerns the target T4, ERG (Homo sapiens, UniProt P11308 1-479).
T4 sequence: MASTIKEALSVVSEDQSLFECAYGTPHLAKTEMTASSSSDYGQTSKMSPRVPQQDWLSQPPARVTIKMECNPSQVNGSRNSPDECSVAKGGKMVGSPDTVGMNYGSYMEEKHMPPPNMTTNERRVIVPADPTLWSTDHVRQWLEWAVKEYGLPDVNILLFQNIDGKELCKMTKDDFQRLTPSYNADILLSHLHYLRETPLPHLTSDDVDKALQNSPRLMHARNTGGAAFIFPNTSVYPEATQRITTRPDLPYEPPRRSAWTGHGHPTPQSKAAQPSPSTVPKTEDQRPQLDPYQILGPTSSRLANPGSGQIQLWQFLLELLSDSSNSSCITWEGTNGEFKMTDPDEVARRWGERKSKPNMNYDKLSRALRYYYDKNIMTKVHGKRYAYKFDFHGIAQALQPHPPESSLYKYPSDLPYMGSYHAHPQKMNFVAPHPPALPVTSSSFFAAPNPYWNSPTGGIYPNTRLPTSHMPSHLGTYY
In short, it runs like this: as §1

For the next experiment, the target named is ELF1 (Homo sapiens, UniProt P32519 1-619). In short, it runs like this: as §1
For a further experiment, the target named is T5, EHF (Homo sapiens, UniProt Q9NZC4 1-300).
T5 sequence: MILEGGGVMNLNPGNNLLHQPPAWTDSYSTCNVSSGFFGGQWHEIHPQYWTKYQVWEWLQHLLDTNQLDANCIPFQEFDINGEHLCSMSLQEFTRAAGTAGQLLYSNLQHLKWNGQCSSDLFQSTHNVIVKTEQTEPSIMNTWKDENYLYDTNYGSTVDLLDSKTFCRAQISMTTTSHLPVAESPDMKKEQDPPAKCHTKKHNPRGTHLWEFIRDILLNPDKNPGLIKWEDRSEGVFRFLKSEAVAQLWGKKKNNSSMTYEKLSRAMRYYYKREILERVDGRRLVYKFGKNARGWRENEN
In short, it runs like this: as §1

The target of a further experiment is SPI1 (Homo sapiens, UniProt P17947 1-270). In short, it runs like this:
as §1

A further experiment has as its target T6, ELK3 (Homo sapiens, UniProt P41970 1-407).
T6 sequence: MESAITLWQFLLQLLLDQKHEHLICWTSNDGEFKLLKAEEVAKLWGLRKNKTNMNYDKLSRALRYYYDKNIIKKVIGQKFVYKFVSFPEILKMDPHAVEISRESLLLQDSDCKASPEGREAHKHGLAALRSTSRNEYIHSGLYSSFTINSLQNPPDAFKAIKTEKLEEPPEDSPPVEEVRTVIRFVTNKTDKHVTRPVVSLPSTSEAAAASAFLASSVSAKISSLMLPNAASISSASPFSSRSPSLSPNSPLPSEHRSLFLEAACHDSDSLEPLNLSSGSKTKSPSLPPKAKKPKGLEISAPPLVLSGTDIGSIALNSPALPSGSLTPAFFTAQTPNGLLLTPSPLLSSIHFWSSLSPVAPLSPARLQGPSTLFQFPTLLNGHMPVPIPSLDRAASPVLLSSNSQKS
In short, it runs like this:
as §1

In another experiment the target is T7, FEV (Homo sapiens, UniProt Q99581 1-238).
T7 sequence: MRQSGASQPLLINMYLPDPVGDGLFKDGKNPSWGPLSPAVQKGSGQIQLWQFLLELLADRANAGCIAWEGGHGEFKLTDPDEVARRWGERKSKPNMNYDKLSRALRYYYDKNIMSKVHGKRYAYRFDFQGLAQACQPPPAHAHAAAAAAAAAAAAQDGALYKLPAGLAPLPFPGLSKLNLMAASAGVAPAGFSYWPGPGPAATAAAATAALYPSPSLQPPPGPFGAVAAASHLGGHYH
In short, it runs like this: as §1

In the next experiment the target is ETV5 (Homo sapiens, UniProt P41161 1-510). In short, it runs like this:
as §1

For a further experiment, the target named is T8, SPIC (Homo sapiens, UniProt Q8N5J4 1-248).
T8 sequence: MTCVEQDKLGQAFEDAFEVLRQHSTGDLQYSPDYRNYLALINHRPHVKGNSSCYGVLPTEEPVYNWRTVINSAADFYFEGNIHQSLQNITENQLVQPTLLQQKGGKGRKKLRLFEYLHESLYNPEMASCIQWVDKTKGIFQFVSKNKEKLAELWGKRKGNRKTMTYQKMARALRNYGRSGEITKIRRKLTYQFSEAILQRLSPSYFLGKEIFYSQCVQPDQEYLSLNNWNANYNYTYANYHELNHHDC
In short, it runs like this: as §1

In the next experiment the target is ELF4 (Homo sapiens, UniProt Q99607 1-663). In short, it runs like this: as §1
For another experiment, the target named is T9, ELK4 (Homo sapiens, UniProt P28324-2 1-405).
T9 sequence: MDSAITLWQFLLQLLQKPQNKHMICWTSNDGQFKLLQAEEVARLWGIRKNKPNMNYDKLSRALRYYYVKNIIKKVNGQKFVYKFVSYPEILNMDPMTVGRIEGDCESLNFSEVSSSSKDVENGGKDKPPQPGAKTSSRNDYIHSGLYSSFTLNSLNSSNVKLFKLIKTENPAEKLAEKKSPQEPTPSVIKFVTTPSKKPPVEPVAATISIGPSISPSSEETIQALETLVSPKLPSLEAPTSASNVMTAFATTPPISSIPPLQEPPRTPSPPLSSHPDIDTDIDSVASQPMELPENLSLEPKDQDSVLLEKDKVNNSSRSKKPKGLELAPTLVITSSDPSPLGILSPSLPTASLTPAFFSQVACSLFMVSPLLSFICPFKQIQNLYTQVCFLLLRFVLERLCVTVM
In short, it runs like this:
as §1

Another experiment concerns the target T10, ELF3 (Homo sapiens, UniProt P78545 1-371).
T10 sequence: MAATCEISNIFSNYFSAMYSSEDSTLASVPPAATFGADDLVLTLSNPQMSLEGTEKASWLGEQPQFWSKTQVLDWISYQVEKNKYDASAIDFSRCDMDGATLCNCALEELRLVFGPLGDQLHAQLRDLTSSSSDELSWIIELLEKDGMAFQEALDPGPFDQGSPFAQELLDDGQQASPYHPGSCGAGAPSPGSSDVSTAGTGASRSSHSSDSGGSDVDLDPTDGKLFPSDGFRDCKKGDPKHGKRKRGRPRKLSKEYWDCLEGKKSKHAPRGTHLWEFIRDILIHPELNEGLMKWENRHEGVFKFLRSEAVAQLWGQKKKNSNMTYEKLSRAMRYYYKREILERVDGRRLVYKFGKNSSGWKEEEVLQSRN
In short, it runs like this:
as §1

Another experiment concerns the target ETV1 (Homo sapiens, UniProt P50549 1-477). In short, it runs like this:
as §1

The next experiment addresses SPIB (Homo sapiens, UniProt Q01892 1-262). In short, it runs like this:
as §1

Chain of ELF4 (Q99607 whole entry): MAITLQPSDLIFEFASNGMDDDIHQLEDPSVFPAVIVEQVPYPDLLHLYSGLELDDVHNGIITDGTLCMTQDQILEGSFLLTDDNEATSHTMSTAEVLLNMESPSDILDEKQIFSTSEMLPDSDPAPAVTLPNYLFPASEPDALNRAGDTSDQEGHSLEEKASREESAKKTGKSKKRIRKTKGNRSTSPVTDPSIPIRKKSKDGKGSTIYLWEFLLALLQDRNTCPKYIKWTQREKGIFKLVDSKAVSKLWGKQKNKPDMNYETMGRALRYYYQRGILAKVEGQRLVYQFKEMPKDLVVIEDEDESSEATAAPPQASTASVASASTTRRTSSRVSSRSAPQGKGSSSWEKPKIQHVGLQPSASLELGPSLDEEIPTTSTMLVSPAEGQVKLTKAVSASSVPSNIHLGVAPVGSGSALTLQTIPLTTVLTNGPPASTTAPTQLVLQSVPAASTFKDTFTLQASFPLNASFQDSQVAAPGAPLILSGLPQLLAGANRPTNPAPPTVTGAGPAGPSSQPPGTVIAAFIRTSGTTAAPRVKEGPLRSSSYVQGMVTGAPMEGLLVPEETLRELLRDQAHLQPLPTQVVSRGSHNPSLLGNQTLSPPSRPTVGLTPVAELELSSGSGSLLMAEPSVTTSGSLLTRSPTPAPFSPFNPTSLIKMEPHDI
Chain of ETV5 (P41161 whole entry): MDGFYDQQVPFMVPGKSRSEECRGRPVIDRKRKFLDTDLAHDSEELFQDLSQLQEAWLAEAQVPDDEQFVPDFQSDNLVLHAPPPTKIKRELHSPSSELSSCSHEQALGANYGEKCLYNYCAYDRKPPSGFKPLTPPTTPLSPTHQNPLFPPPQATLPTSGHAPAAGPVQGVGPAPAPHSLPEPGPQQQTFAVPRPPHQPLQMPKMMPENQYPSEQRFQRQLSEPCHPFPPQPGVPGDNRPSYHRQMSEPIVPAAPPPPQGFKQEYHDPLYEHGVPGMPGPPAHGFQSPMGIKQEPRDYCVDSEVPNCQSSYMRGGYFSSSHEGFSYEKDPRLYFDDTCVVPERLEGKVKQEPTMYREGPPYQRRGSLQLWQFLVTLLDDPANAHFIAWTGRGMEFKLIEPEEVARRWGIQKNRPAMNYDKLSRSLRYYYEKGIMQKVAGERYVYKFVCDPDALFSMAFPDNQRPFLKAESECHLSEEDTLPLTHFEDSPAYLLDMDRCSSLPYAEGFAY
Chain of ETV1 (P50549 whole entry): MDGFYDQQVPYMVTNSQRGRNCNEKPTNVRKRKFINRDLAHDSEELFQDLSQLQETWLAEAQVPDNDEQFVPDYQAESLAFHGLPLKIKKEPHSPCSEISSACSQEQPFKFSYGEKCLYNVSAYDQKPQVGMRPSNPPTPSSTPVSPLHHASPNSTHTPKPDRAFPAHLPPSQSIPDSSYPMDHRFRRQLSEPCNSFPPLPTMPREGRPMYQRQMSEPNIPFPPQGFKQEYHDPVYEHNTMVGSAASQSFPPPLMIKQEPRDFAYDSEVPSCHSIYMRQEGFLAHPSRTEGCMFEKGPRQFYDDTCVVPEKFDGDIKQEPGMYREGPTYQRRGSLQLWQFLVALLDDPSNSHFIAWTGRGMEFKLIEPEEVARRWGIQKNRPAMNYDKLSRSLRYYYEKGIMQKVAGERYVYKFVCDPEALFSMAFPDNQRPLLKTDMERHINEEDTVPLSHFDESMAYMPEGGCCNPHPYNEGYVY
Chain of ELF1 (P32519 whole entry): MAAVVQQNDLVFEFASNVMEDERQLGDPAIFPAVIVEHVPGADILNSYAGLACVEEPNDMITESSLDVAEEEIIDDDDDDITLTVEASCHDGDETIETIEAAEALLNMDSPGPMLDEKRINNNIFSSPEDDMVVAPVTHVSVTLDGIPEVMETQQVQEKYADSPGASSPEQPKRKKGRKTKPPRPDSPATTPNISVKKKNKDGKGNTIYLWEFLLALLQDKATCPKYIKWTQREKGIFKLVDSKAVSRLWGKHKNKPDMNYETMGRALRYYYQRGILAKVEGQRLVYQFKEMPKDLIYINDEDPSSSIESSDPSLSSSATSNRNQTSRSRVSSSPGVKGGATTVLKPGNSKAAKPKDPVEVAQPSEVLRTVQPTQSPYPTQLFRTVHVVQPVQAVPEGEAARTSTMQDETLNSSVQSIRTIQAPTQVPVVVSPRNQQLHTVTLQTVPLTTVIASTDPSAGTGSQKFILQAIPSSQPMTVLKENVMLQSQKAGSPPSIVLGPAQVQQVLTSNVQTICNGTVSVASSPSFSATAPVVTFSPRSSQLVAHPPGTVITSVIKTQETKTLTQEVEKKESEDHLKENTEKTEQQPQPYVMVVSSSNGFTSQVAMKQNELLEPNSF
Chain of SPIB (Q01892 whole entry): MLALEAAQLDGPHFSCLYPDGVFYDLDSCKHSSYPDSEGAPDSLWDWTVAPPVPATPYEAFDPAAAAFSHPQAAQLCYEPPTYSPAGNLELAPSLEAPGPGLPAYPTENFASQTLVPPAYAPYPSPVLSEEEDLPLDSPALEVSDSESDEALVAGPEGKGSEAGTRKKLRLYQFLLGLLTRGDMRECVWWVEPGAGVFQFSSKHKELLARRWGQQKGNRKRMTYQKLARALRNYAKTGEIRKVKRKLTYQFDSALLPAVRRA

For GTACTC, the binding signal with FLI1 is 1.06 fold enrichment (6-mer frequency, TF over GST control); with ELK1, 1.09 fold enrichment (6-mer frequency, TF over GST control); in the experiment with GABPA it was 1.16 fold enrichment (6-mer frequency, TF over GST control); in the experiment with ERG it was 1.09 fold enrichment (6-mer frequency, TF over GST control); with ELF1, 1.16 fold enrichment (6-mer frequency, TF over GST control); in the experiment with EHF it was 1.08 fold enrichment (6-mer frequency, TF over GST control). The binding signal was 1.01 fold enrichment (6-mer frequency, TF over GST control) in the experiment with SPI1; 1.18 fold enrichment (6-mer frequency, TF over GST control) with ELK3; 1.11 fold enrichment (6-mer frequency, TF over GST control) with FEV; 1.19 fold enrichment (6-mer frequency, TF over GST control) with ETV5; 1.06 fold enrichment (6-mer frequency, TF over GST control) with SPIC; 1.12 fold enrichment (6-mer frequency, TF over GST control) with ELF4. For the same sequence, the binding signal in the experiment with ELK4 is 1.03 fold enrichment (6-mer frequency, TF over GST control); in the experiment with ELF3, 1.07 fold enrichment (6-mer frequency, TF over GST control); with ETV1, 1.1 fold enrichment (6-mer frequency, TF over GST control).
Take AAGTTG: the binding signal was 1.09 fold enrichment (6-mer frequency, TF over GST control) in the experiment with FLI1; 1.07 fold enrichment (6-mer frequency, TF over GST control) with ELK1; 1.1 fold enrichment (6-mer frequency, TF over GST control) with GABPA; 1.08 fold enrichment (6-mer frequency, TF over GST control) with ERG; 1.08 fold enrichment (6-mer frequency, TF over GST control) in the experiment with ELF1; 1.14 fold enrichment (6-mer frequency, TF over GST control) with EHF. Further, the binding signal with SPI1 is 1.13 fold enrichment (6-mer frequency, TF over GST control); in the experiment with SPIB, 1.1 fold enrichment (6-mer frequency, TF over GST control); with ELK3, 1.11 fold enrichment (6-mer frequency, TF over GST control); with FEV it was 1.05 fold enrichment (6-mer frequency, TF over GST control); with ETV5, 1.16 fold enrichment (6-mer frequency, TF over GST control); with SPIC, 1.08 fold enrichment (6-mer frequency, TF over GST control). Also, the binding signal with ELF4 is 1.14 fold enrichment (6-mer frequency, TF over GST control); with ELK4 it was 1.12 fold enrichment (6-mer frequency, TF over GST control); with ELF3, 1.12 fold enrichment (6-mer frequency, TF over GST control); with ETV1, 1.02 fold enrichment (6-mer frequency, TF over GST control).
